Screens (PubChem)
The list is a sample of the results.
aSyn 5UTR act: Activators via SNCA 5'UTR binding, MLPCN; AID 1814, 2009; activity score, % (tested at 7.5 µM), hits read low; hit rate 7.1% among 300,000; alpha-synuclein 5'UTR reporter, activators screen; in the data active = activity score below about -60%
An asterisk follows results filed as active.

SMILES	aSyn 5UTR act
Clc1ccc(-c2cc3ccccc3[nH]2)cc1	-218*
Cc1cccc(NCc2ccc(N(C)C)cc2)n1	-72*
C/C(=N/NC(=O)c1cccc(N2CCCC2=O)c1)c1ccncc1	-166*
C/C(=N/NC(=O)c1ccccn1)c1ccncc1	-116*
CC(C)(C)c1ccc(C(=O)NCCOc2ccccc2F)cc1	77
O=C(NCc1ccc(F)cc1)Nc1ccc(Cl)cc1	-65*
CCOc1ccc2nc(NC(=O)Nc3ccccc3)sc2c1	-131*
CCOc1ccc(/C=C2\SC(=S)N(CCC(=O)O)C2=O)cc1	115
Cc1ccc2c(C(=O)CSc3ccccc3)c(C)[nH]c2c1	-109*
COCCNC(=S)N/N=C(\C)c1ccccc1O	-161*
O=C(N/N=C/c1ccc(F)cc1)c1ccccc1	-152*
O=C(O)c1cc(-c2c[nH]c3ccccc23)nc2cc3ccccc3cc12	-66*
CCOc1ccc(/C=C/C(=O)Nc2ccccc2C(F)(F)F)cc1	-76*
CNc1ncc(C(=O)c2ccc(Br)cc2)s1	-108*
Cc1cnc(NC(=O)c2ccncc2)s1	-65*
Cc1ccc(N=C2NC(=O)/C(=C/c3cccn3C)S2)cc1C	-127*
CCOC(=O)CSc1nc2ccc(C)cc2cc1C#N	-172*
Nc1nn2cc(-c3ccc(Br)cc3)nc2c2ccccc12	-165*
CCOc1ccc(NC(=O)Nc2ccc(Br)cn2)cc1	-105*
Cc1ccc(C)c(OCCn2nnc3ccccc32)c1	-70*
COC(=O)c1c(C)[nH]c(C(=O)/C=C/c2ccc(C)cc2)c1C	-73*
O=C(Nc1ccc([N+](=O)[O-])cc1)Nc1ccc2c(c1)OCCO2	-92*
C/C=C/COC(=O)c1[nH]c2c(c1C)C(=O)CC(c1ccco1)C2 (stereo unspecified)	67
Cc1cccc(C(=O)O/N=C(\N)c2cccc([N+](=O)[O-])c2)c1	-157*
O=C(CCC(=O)Nc1ccccc1)N/N=C/c1ccc2c(c1)OCO2	-63*
SMILES	aSyn 5UTR act
Cc1cc(C)c2sc(NNC(=O)c3ccc(S(=O)(=O)N4CCc5ccccc5C4)cc3)nc2c1	77
O=C(N/N=C\C=C\c1ccco1)c1cc(-c2ccc3ccccc3c2)n[nH]1	-146*
COc1ccc(/C=C2/SC(=S)N(CCCC(=O)Nc3ccc(O)cc3)C2=O)cc1	68
O=C(Cn1cnc2ccccc2c1=O)c1ccc(Br)cc1	-153*
CC(C)(C)c1nnc2sc(SCC(=O)c3ccc4c(c3)OCCO4)nn2c1=O	-156*
COc1ccc2cc3cc(C(=O)NCCN4CCc5ccccc5C4)sc3nc2c1	-209*
Cc1ccc(-c2cn3cccc(C)c3n2)cc1	-75*
CCN1CCN(c2cc(C)c3cc(NC(=O)c4cc(OC)cc(OC)c4)ccc3n2)CC1	-98*
O=C(Nc1ccc2c(c1)OCCO2)c1ccc(Br)o1	-114*
CCCC(=O)c1ccc(N2CCC(C)CC2)c(F)c1	-83*
O=C(N/N=C/c1ccc(Br)cc1)c1ccc(F)cc1	-78*
Cc1ccc(O)c(NC(=S)NC(=O)/C=C/c2ccco2)c1	-170*
CC(C)(C)c1ccc(C(=O)NCCC(=O)N2CCCC2)cc1	-105*
Clc1cccc(/C(Cc2nc3ccccc3[nH]2)=N\Nc2ccccc2)c1	-64*
Cc1sc2ncnc(N/N=C/c3cccc(O)c3)c2c1C	-75*
C(=N\Nc1nc(-c2ccccc2)cs1)/c1ccncc1	-230*
COC(=O)c1ccccc1NC(=O)/C=C/c1ccco1	-68*
Cc1csc(NC(=O)c2ccc(Cl)cc2[N+](=O)[O-])n1	-92*
O=C(CNC(=O)c1ccccc1F)c1ccccc1	-93*
COc1ccc(NC(=O)Nc2ccc(OC)cc2)cc1	-99*
Cc1ccc(NC(=O)c2ccc(OC(=O)CCN3C(=O)c4ccccc4C3=O)cc2)cc1	-146*
CN1CCc2c(sc(NC(=O)C3COc4ccccc4O3)c2C(N)=O)C1 (stereo unspecified)	-117*
COc1cccc(/C=N/Nc2ncnc(Cl)c2N)c1O	89
Oc1ccc(Br)cc1-c1ccnn1-c1ccccc1	-114*
COc1ccc(C(=O)Nc2ccnc(-c3cccnc3)n2)cc1	-166*
O=C(c1ccccc1)c1coc2ccc(O)c(Cl)c12	-96*
CC(=O)N1CCN(c2ccc(NC(=O)c3ccc(C(C)(C)C)cc3)cc2)CC1	-96*
O=C(N/N=C/C(Br)=C/c1ccccc1)c1cccs1	-366*
COc1ccc(/C=C/C(=O)c2cc(F)ccc2OC(=O)c2ccccc2C)cc1OC	82
CCN1C=CC(=C2C(=O)c3ccccc3C2=O)C=C1	96
